108 sequences from PubChem BioAssay AID1508600 (Functional Genomics Laboratory (NCATS/FGL), 2020) can be followed below.

In all, about 53,000 sequences went through this assay and about 3,700 (7%) were called active. Shown is part of a subset that was picked to be rich in actives. A number with no mark means an inactive call.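 The calls were made as follows: active = gene knockdowns whose robust z-score for IL-1 alpha signal is at least 2 or at most -2, so actives lie on both sides; inactive = the rest.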

The assay in a line: Components of the Cytosolic LPS Sensing Pathway: Gene Identification via Genome-wide siRNA Screen.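 Also: robust z of the log signal after scaling to non-targeting control siRNA wells of the plate.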 Particulars: RAW264.7 macrophages, IL-1a HTRF, actives lie on both sides, screened at 100 nM (by protocol), cells primed 5 h with Pam3CSK4 first. In outline: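 Knockdown: 100 nM siRNA, 48h, RAW264.7. Stimulation: Pam3CSK4 5 h, then LipidA via TransIT-TKO 24 h. Output: supernatant IL-1a HTRF, negative-control-normalized, log robust z-score; viability by CellTiter-Glo.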
Turning to GGUUCUUGGAUAAAUCAAGTT against Mrpl40, the z-score was 2.41 (active).
GGCUGUGUAUUACUGCGCUTT against Vpreb2: the z-score was -0.236.
In the case of GGAGCAGAAGUCAAUCAGGTT against Myo1b it was 0.419; in that of GAGCUCUGCAUUUGGUUAGTT against Fam98b, 0.0904; in that of GGAAAUUCGUGCAUGAAGATT against Sgsm2, -1.31.
In the case of “GCCAUAUAUCUGCUAUCAUTT against Clvs2” it was 2.34 (active); in that of GGCAUUGGUUCCUACAAGATT against Gm773, -0.118.
In the case of GGCAAGGUCAAGGACACCATT against Tcp11 it was -0.77.
GGGAAAGUAAUUGAUAAACTT against Mtrr: the z-score was 0.59.
In the case of CGCUGCUUUUCCUAGCAGATT against Orai1 it was 0.194; in that of GGAUCUUAUUAUUUGAUCCTT against Mettl15, -0.671.
On to GGUUCAACAUGAAAAUGAUTT against Lingo2, for which the z-score was -0.251.
In the case of GGUGGACCUGAAACGUAGCTT against Inhbb it was 0.878.
As to CCUGACAGACCGACAAGUGTT against Hoxc11, the z-score is -2 (active).
Take GGAAGAGCAGGCAUCCAUATT against Ranbp10: the z-score is -0.294.
In the case of CCUAAAGAAGGUCUAUGCCTT against Tmbim6 it was -0.0538; in that of GCAACAGUUGGUCUAAAAUTT against Psma1, -2.11 (active).
In the case of GGUGGACAAGGAGAGGACUTT against H2-Q1 it was 0.109.
In the case of GGGUUUAUAAAACUGAAGUTT against Cav2 it was 0.672.
For the sequence GGAACAACUUUCAUCUCACTT against Anxa10, the z-score was 1.34.
In the case of GCGACCAGCAGGUCAAAAUTT against Hoxd12 it was 3.09 (active); in that of GGAAGACAUCAAGAUGUAATT against Rp1l1, -1.28.
In the case of GCUAAUGUGGAGGACUCACTT against Chml it was -0.574.
In the case of GGACUGAAGAAGUGUGUGGTT against Scgb3a2 it was 1.66.
In the case of GGACUCAUAUCCUUACAUATT against AI854703, the z-score was -0.0584.
In the case of GGAAGUGGUGGAACUCCUGTT against Tmem215 it was -2.65 (active).
In the case of GGACUUCCAGAUCCAACCUTT against Robo4 it was -0.867; in that of GGACCAAGUGGAGAAAGAATT against Nkx6-1, -0.622; in that of GGAGGAACACAAGAUUUUCTT against Ppp2r5c, -0.322.
For GGCCUUUUUUCUAUAUCUATT against Galnt3, the z-score is -0.637.
In the case of GCUACCUCUUGCAUGGGAGTT against Bivm it was -0.0737.
In the case of GGGCAACUAUUGAUGAGGUTT against Acap3 it was -0.138.
In the case of GCAUUACCAAAAGCAGUCUTT against Lyn it was -1.46; in that of GCCCAAGGUAACAACAAGCTT against Rtn4r, 1.28; in that of GCUACACCCGCAUGACAAATT against Trit1, 2.43 (active).
Consider GGCAGAUUGAUAAAAUUCATT against Stag1, for which the z-score was -0.223.
In the case of GCGCGUCAUCUUCUGACUUTT against Mmgt2 it was 1.45; in that of GGGAAACAAGCAUCUUCUGTT against Bmp5, -0.474; in that of GGAUACUCUCAGGACGUGATT against Ncbp2, -2 (active).
In the case of GGUAGUGGACAGUUUUGACTT against Mrpl55 it was 0.675.
In the case of GGAGGAACAUAUCAAGGAATT against Tmem143 it was 2.27 (active); in that of GGGAACUUUCCUCAAGUCUTT against Phactr3, 0.107; in that of GGUUUCUGGCUUUCCGUAGTT against Erf, -0.0549.
On to GGAAAAACAGCUUAACACUTT against Pate4, for which the z-score is 0.66.
In the case of GGAUGGAGAGAACUACUUATT against Gltpd2 it was 0.999.
With GGUUCUGGUUUAGAUGCUATT against H2aw, the z-score is 2.36 (active).
In the case of CCAUGAUCGCUAGUGAAGCTT against Mrpl24 it was -0.743; in that of GGACAUCUGGUUAUGAAUGTT against B3galt6, -0.111.
In the case of GGACCUUCGUGAGAAUUUCTT against Mst1 it was 0.521; in that of GCAUCAAUUGUCAGGAAAUTT against Rev3l, 0.807.
In the case of GCUUCUGUCAUAAUGAUAUTT against Pramel6 it was -2.33 (active); in that of GCCGCUAUCGUCUUUAUCATT against Ptk7, 0.00632.
Take UCGGCCAUGUAGUAUGGGATT against Xlr3a: the z-score was 0.42.
In the case of CCGCCAGACCUUCAUUACCTT against Chia1 it was -0.515; in that of CGUGAGAUCAUUGAUGUGGTT against Ankrd2, -1.16.
In the case of GGAUUUCAAAGUGCUUUGCTT against Kifap3 it was 3.44 (active).
In the case of GGAGGAAUCAAAGGCUCCUTT against Slc39a5 it was -0.319; in that of GGACUUAAGUACAAAGAUCTT against Sap18, 1.46; in that of GACCUUCGUUAGCAUUACGTT against Pfn1, 0.65.
In the case of CCUACACCUAGAAAUCUAGTT against Gpr3, the z-score is 1.52.
“GGUACAAUCCCAGAUUUGATT against Smc3”: the z-score was -2.37 (active).
For the sequence GAUGUACGAGAGCUUAGCATT against Uqcc2, the z-score is -1.14.
In the case of CGUAUGGAGUCCAUUACUATT against Frmd4b it was 0.341; in that of GGAUCAUCAAGAUAUAGAUTT against Trpm7, 2.44 (active).
In the case of GGAAACACUUGAACAAAGATT against Tph2 it was 0.518.
In the case of GGAAAAUCGGUUAUCAUAATT against Pde7a it was -0.684; in that of GGCUCGGUAUCGUUUUUCATT against Arl3, 0.841.
On to GGUUUCGAACUGAUGAAGCTT against Nemf, for which the z-score is 0.284.
In the case of GGGUUUGACAGAGAGAAGATT against Atp5g2 it was -0.581; in that of GGAGAUUAUCACAACUAUUTT against Sash3, 0.845; in that of CCACCAUGACUGCAAAUGUTT against Olfr1469, -0.817.
For the sequence CGGAGUCUUCUUCUCACCUTT against A630001O12Rik, the z-score was -2.82 (active).
In the case of GCAGUUCAUGUCCUGAAUATT against Olfr308 it was -1.49; in that of GGGUUUUCUCAUUGUCUUUTT against Rce1, -1.91; in that of GGAUAAUGAAGAAUGCCAATT against Abca4, -0.533.
In the case of GGAAGACAUGAAAUUGUUCTT against Psma3 it was -2.69 (active); in that of GCAUAUUACACAGCACUAGTT against Itgbl1, -0.802; in that of GGAAGACAAAGAUUCUAGUTT against Abcc1, -1.06.
On to CCUCAGAAAAAGCCUAUAGTT against Kcnj3, for which the z-score is -2.13 (active).
Turning to GGUUCAACUUCACACUGAGTT against Mettl22, the z-score was 1.08.
In the case of CCUCCUUACAAGUUGAAGCTT against Tmem59l it was -0.142; in that of GGGAUCUGGAUUUAAUUUGTT against Arf5, 0.523.
In the case of CGGAAUGUAGGACACGAAUTT against Ltb it was -0.267; in that of GGCUGUAUGACUCAGCUCUTT against Olfr711, -0.912.
In the case of GCAAGAAUCAUCCGGUUACTT against Ttc39b it was 1.36; in that of GGGUGACCUUUACGUCUUCTT against Reep1, 0.0877.
CCAAGAAUGCCCAGCAAGUTT against E4f1: the z-score is 2.39 (active).
As for GGACAUGGCUUUAUAACCUTT against Dcdc5, the z-score is 0.256.
On to GGAACAUUUUGGAAAAGACTT against 1300017J02Rik, for which the z-score is -0.0855.
In the case of GGGUUGCUUCAACUUUUAGTT against Mpp1 it was -0.346; in that of GCUCCUUUAGUCCUCACCATT against Mrpl10, -2.15 (active).
With GGAUGAUUGAGAUAGCGAATT against Polr1e, the z-score is 0.608.
In the case of GCACCAUUUUAAGAUCUGCTT against Prr13 it was 0.238; in that of GGUGGCAGACUGUGUUUAUTT against B3gnt8, -2.08 (active); in that of CCAAUGAUAGACUUUAUACTT against Adgrv1, -0.252.
In the case of GCACGAAUGCCUUUUUAGATT against Mphosph8 it was 0.32; in that of GGAGUUUGGAAUAAAAAGGTT against Flt3, -0.173; in that of GCUCUGUUUUUAACCAUCCTT against Ccnt2, 0.227.
In the case of GCUGGGUCAAACAUGACGUTT against Klhl17 it was 0.452; in that of GGCCAGACAAAUGAUGCCATT against Slc25a30, -3.04 (active).
Take GGUGAUCAUGCUAACCUUUTT against Pcolce: the z-score is 0.436.
In the case of “GGGAUCAGGCCAUUUCCAUTT against Vav2” it was 2.26 (active).
In the case of GGAAAUGUACCUGUUUGUUTT against Dnase1l2 it was 0.928; in that of CCCGGGUUGGGUGUACAUUTT against Sds, 3.62 (active); in that of GGCAUAUCUGAGGUGAAUCTT against Sec23b, -1.57.
In the case of GGUGAGAAGACCAUUGAUUTT against Insr it was 0.459; in that of UACCCGAAUGCAGACAGGATT against Raet1a, 0.667; in that of CGAAUACUACGCCAAGAUUTT against Abca2, -0.867.
